The source made the active and inactive calls. Unless noted, the rule behind the calls is not given here.
Assays:
[1] = HepG2 liver cancer cell viability effects, profiling panel, resazurin fluorescence, 24 h, PK04 Diversity Set (AID 1172); conditions: higher = more signal
[2] = basal S. cerevisiae growth modulation, no modifier, primary screen, OD600, strain BY4716, 24 h, basal condition (AID 1173); conditions: OD600, 24 h, higher = more signal, called active from +8 up or from −8 down
[3] = MM1S myeloma cell viability, profiling panel, resazurin fluorescence, basal, 24 h, PK04 Diversity Set (AID 1174); conditions: higher = more signal, called active from +8 up or from −8 down;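 note: MM1S multiple myeloma cell line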
[4] = molecular target: Dihydroorotate dehydrogenase (quinone), mitochondrial (Plasmodium falciparum (isolate 3D7)) (UniProt Q08210); assay: PfDHODH enzyme inhibitors, primary screen, biochemical, C-terminal His tag, absorbance 600 nm (AID 1175); conditions: DCIP absorbance 600 nm, higher = more signal, called active from +8 up or from −8 down;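 note: recombinant parasite enzyme with a five histidine tag at its C terminus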
Chain of Dihydroorotate dehydrogenase (quinone), mitochondrial (Plasmodium falciparum (isolate 3D7)) (Q08210 whole entry, looked up): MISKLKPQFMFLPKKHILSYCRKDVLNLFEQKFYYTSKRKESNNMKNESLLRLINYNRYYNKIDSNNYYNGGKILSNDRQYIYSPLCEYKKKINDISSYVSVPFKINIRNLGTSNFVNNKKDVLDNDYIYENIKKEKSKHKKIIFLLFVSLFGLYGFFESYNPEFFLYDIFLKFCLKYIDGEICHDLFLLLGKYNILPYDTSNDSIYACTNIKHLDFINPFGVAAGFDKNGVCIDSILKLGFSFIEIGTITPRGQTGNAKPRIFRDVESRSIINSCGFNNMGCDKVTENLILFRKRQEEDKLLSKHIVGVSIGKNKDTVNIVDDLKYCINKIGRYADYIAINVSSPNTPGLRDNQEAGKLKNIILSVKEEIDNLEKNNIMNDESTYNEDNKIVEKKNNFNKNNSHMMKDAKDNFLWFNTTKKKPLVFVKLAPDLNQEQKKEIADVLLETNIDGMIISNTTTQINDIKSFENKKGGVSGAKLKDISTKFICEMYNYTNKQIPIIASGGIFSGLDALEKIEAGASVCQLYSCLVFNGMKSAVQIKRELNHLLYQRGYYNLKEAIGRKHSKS

[5] = P. aeruginosa biofilm formation inhibitors, primary screen, strain PAO1, LB-PBS medium, absorbance 600 nm (AID 1176); conditions: P. aeruginosa PAO1 growth/biofilm, A600, 12 h; higher = more signal
[6] = S. cerevisiae RM11-1a growth modifiers, primary screen, strain RM11-1a, OD600, basal, 24 h (AID 1177); conditions: OD600, 24 h, higher = more signal, called active from +8 up or from −8 down;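 note: cultures grown under basal conditions with no added stressor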
[7] = E. coli acrAB mutant growth effects, primary screen, E. coli filamentation inducers, strain DRC39, OD650, 24 h (AID 1178); conditions: higher = more signal, called active from +8 up or from −8 down;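 note: growth measured as culture turbidity by optical density at 650 nm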
[8] = E. coli acrAB mutant growth effects, primary screen, E. coli filamentation inducers, strain DRC39, OD650, 48 h (AID 1179);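 note: screen aims at cell division blockers that make cells filament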; conditions: E. coli DRC39 delta-acrAB growth, higher = more signal, called active from +8 up or from −8 down
[9] = RPMI8226 myeloma cell viability, profiling panel, resazurin fluorescence, basal, 24 h, PK04 Diversity Set (AID 1180); conditions: higher = more signal;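 note: RPMI8826 multiple myeloma cell line at 5000 cells per well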
[10] = molecular target: E3 ubiquitin-protein ligase XIAP (Homo sapiens) (UniProt P98170); assay: XIAP binders, primary screen, biophysical, small-molecule microarray, fluorescence 635 nm (AID 1181); conditions: small-molecule microarray binding, higher = more signal;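 note: score merges 667 nm emission and signal to noise over triplicate slides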
Chain of E3 ubiquitin-protein ligase XIAP (Homo sapiens) (P98170 whole entry, looked up): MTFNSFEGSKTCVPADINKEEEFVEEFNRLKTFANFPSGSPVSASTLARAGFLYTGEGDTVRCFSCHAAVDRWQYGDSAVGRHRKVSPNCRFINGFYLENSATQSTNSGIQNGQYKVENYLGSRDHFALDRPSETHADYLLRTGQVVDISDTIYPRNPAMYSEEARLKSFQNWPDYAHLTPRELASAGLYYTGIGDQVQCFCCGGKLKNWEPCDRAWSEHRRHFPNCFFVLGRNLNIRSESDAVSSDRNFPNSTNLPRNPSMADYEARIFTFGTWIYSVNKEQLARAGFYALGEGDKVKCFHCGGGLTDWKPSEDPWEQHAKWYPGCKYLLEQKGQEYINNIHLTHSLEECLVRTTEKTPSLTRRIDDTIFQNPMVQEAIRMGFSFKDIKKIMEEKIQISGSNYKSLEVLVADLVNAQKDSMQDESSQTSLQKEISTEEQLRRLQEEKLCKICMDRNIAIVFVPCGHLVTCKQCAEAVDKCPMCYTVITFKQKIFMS

[11] = tested on: XIP peptide (Xip251-270) binding; assay: small-molecule binders of XIP peptide, primary screen, biochemical, small-molecule microarray, fluorescence 635/667 nm, 0.1 µg/mL protein (AID 1182); conditions: fluorescent protein binding, 635 nm, higher = more signal, called active from +8 up or from −8 down
XIP peptide (Xip251-270) = assay: small-molecule binders of XIP peptide, primary screen, biochemical, small-molecule microarray, fluorescence 635/667 nm, 0.5 µg/mL protein (AID 1183); conditions: small-molecule microarray binding, fluorescence 635 nm; higher = more signal
[12] = Plasmodium falciparum growth inhibition, primary screen, strain 3D7, DAPI fluorescence, 100 nL (AID 1184);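 note: parasites grown inside human red blood cells in medium with human serum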; conditions: P. falciparum 3D7 growth, 3 d, higher = more signal
[13] = molecular target: Homeobox protein Hox-A13 (Mus musculus) (UniProt Q62424); assay: inhibitors of HoxA13-DNA binding, primary screen, biochemical, fluorescence polarization, labeled oligonucleotide (AID 1185); conditions: 15 min, higher = more signal, called active from +8 up or from −8 down
Chain of Homeobox protein Hox-A13 (Mus musculus) (Q62424 whole entry, looked up): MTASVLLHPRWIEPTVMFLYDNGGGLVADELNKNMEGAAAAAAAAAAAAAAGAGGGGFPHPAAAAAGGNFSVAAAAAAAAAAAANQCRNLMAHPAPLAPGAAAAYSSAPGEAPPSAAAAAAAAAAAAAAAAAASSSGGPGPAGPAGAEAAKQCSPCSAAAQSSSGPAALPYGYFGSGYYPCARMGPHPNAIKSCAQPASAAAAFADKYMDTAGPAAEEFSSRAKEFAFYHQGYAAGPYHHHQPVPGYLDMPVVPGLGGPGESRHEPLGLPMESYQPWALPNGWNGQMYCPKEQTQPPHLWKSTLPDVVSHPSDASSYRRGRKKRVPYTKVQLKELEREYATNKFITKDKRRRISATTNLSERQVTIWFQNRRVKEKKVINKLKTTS

[14] = inhibitors of hydroxyurea-induced Chk1 phosphorylation, primary screen, imaging, HeLa, phospho-Chk1 antibody, percent positive cells (AID 1186); conditions: hydroxyurea-induced phospho-Chk1 immunofluorescence imaging, higher = more signal
[15] = inhibitors of hydroxyurea-induced Chk1 phosphorylation, primary screen, imaging, HeLa, phospho-Chk1 nuclear intensity (AID 1187); conditions: hydroxyurea-induced phospho-Chk1 immunofluorescence imaging, higher = more signal

Compound: C=C(CCCC)C(=O)CC[C@@H](OC(=O)c1cccnc1)c1ccc(CO)o1
- z-score [1]: 0.154
- z-score [2]: -0.594 (inactive)
- z-score [3]: -0.16 (inactive)
- composite z-score [4]: -1.05 (inactive)
- z-score [5]: 0.555 (inactive)
- z-score [6]: 0.0671 (inactive)
- z-score [7]: 0.186 (inactive)
- z-score [8]: -0.0608 (inactive)
- z-score [9]: 0.0739
- composite z-score [10]: 0.0256
- composite z-score [11]: 0.67 (inactive)
- composite z-score (XIP peptide (Xip251-270)): 0.561
- z-score [12]: -0.46
- z-score [13]: -4.35 (inactive)
- z-score [14]: 0.575 (inactive)
- z-score [15]: -0.023 (inactive)

Compound: COCCCNC(=O)[C@@]1(Cc2ccccc2)N=C(c2ccc(OCCCO)cc2)O[C@H]1c1ccccc1
- z-score [1]: 0.625
- z-score [2]: -1.05 (inactive)
- z-score [3]: -0.0938 (inactive)
- composite z-score [4]: 0.282 (inactive)
- z-score [5]: 0.19 (inactive)
- z-score [6]: -0.82 (inactive)
- z-score [7]: 0.385 (inactive)
- z-score [8]: -0.456 (inactive)
- z-score [9]: 0.297
- composite z-score [10]: -0.0376
- composite z-score [11]: 0.111 (inactive)
- composite z-score (XIP peptide (Xip251-270)): 0.752
- z-score [12]: -2
- z-score [13]: -5.35 (inactive)
- z-score [14]: 0.129 (inactive)
- z-score [15]: 0.221 (inactive)

Compound: O=C1O[C@@H](c2ccccc2)[C@@H](c2ccccc2)N2[C@@H](c3ccccc3OCCO)[C@]3(C(=O)Nc4ccc(C#CC5=CCCCC5)cc43)[C@@H](C(=O)Nc3nc4ccccc4s3)[C@H]12
- z-score [1]: 0.482
- z-score [2]: 1.26 (inactive)
- z-score [3]: -0.785 (inactive)
- composite z-score [4]: -1.7 (inactive)
- z-score [5]: 2.84 (inactive)
- z-score [6]: 1.34 (inactive)
- z-score [7]: -0.583 (inactive)
- z-score [8]: -1.05 (inactive)
- z-score [9]: -1.2
- composite z-score [10]: -0.234
- composite z-score [11]: 0.705 (inactive)
- composite z-score (XIP peptide (Xip251-270)): 0.824
- z-score [12]: -2.09
- z-score [13]: -12.1 (active)
- z-score [14]: -0.183 (inactive)
- z-score [15]: -0.161 (inactive)

Compound: CN1C(=O)[C@]2(Cc3ccccc3)N=C(c3ccc(OCCCO)cc3)O[C@@H]2c2ccccc21
- z-score [1]: -0.635
- z-score [2]: -1.79 (inactive)
- z-score [3]: -2.57 (inactive)
- composite z-score [4]: 0.539 (inactive)
- z-score [5]: 0.814 (inactive)
- z-score [6]: 1.13 (inactive)
- z-score [7]: 0.757 (inactive)
- z-score [8]: 0.0422 (inactive)
- z-score [9]: -2.41
- composite z-score [10]: 0.0617
- composite z-score [11]: 0.97 (inactive)
- composite z-score (XIP peptide (Xip251-270)): 0.818
- z-score [12]: -2.3
- z-score [13]: -4.54 (inactive)
- z-score [14]: -0.276 (inactive)
- z-score [15]: 0.0593 (inactive)

Compound: CN(C)C(=O)[C@@]1(Cc2ccccc2CN=[N+]=[N-])N=C(c2ccc(OCCCO)cc2)O[C@H]1c1ccccc1
- z-score [1]: 0.0128
- z-score [2]: 1.11 (inactive)
- z-score [3]: -1.82 (inactive)
- composite z-score [4]: 1.12 (inactive)
- z-score [5]: 0.41 (inactive)
- z-score [6]: 1.39 (inactive)
- z-score [7]: 0.316 (inactive)
- z-score [8]: 0.0743 (inactive)
- z-score [9]: -3.38
- composite z-score [10]: -0.0118
- composite z-score [11]: 1.79 (inactive)
- composite z-score (XIP peptide (Xip251-270)): 0.817
- z-score [12]: -2.27
- z-score [13]: -5.09 (inactive)
- z-score [14]: -0.631 (inactive)
- z-score [15]: -0.679 (inactive)

Compound: COCCCNC(=O)C1N=C(c2ccc(OCCCO)cc2)N(c2ccccc2)O1 (centres undefined)
- z-score [1]: 0.522
- z-score [2]: -0.5 (inactive)
- z-score [3]: -0.441 (inactive)
- composite z-score [4]: 0.0216 (inactive)
- z-score [5]: -1.45 (inactive)
- z-score [6]: 0.254 (inactive)
- z-score [7]: 0.516 (inactive)
- z-score [8]: 1.03 (inactive)
- z-score [9]: 0.694
- composite z-score [10]: 0.819
- composite z-score [11]: 1.84 (inactive)
- composite z-score (XIP peptide (Xip251-270)): 0.779
- z-score [12]: -0.572
- z-score [13]: -2.25 (inactive)
- z-score [14]: -0.0836 (inactive)
- z-score [15]: 0.164 (inactive)

Compound: O=C1OCCC/C=C\[C@H]2OC34C=CCN(Cc5ccccc5)C(=O)[C@H]3N(CCCCCCO)C(=O)[C@@H]4C12 (some centres undefined)
- z-score [1]: 0.493
- z-score [2]: -0.908 (inactive)
- z-score [3]: -0.549 (inactive)
- composite z-score [4]: -0.0805 (inactive)
- z-score [5]: -0.497 (inactive)
- z-score [6]: 0.692 (inactive)
- z-score [7]: 1.23 (inactive)
- z-score [8]: 1.58 (inactive)
- z-score [9]: 0.809
- composite z-score [10]: -0.15
- composite z-score [11]: 0.704 (inactive)
- composite z-score (XIP peptide (Xip251-270)): -0.819
- z-score [12]: -0.364
- z-score [13]: -5.34 (inactive)
- z-score [14]: -0.121 (inactive)
- z-score [15]: 0.0626 (inactive)

Compound: Cc1ccc(S[C@]2(C(=O)NCC(F)(F)F)CC(=O)N(C(C)C)[C@@H]2c2ccc(CO)cc2I)cc1
- z-score [1]: -0.185
- z-score [2]: -1.52 (inactive)
- z-score [3]: -0.881 (inactive)
- composite z-score [4]: 0.436 (inactive)
- z-score [5]: 0.786 (inactive)
- z-score [6]: 0.701 (inactive)
- z-score [7]: 0.0212 (inactive)
- z-score [8]: -0.105 (inactive)
- z-score [9]: -2.05
- composite z-score [10]: -0.0013
- composite z-score [11]: -0.268 (inactive)
- composite z-score (XIP peptide (Xip251-270)): -0.467
- z-score [12]: -0.181
- z-score [13]: -2.7 (inactive)
- z-score [14]: 0.295 (inactive)
- z-score [15]: 0.84 (inactive)

Compound: C=C(CCCC)/C(=C/C[C@@H](OC(C)=O)c1ccccc1OCCO)c1cnc2ccccc2c1
- z-score [1]: -1.25
- z-score [2]: -1.66 (inactive)
- z-score [3]: -0.614 (inactive)
- composite z-score [4]: -7.22 (inactive)
- z-score [5]: 0.191 (inactive)
- z-score [6]: 0.862 (inactive)
- z-score [7]: -0.765 (inactive)
- z-score [8]: -0.587 (inactive)
- z-score [9]: -0.52
- composite z-score [10]: -0.198
- composite z-score [11]: -0.475 (inactive)
- composite z-score (XIP peptide (Xip251-270)): 0.234
- z-score [12]: -3.01
- z-score [13]: -5.06 (inactive)
- z-score [14]: 1.11 (inactive)
- z-score [15]: 0.212 (inactive)
